# This is a sample that favours compounds with a hit; in the whole collection about 19% have one here.
# TDP1 cell CPT: qHTS for Inhibitors of human tyrosyl-DNA phosphodiesterase 1 (TDP1): qHTS in cells in presence of CPT. Potency, µM (highest dose often 46.2 µM), for inactives: at the top dose activity change, negative = growth inhibition, hits mostly inhibitors. hit rate 12% among 420,000. chicken DT40 Tdp1-/-;hTDP1 cells + 20 nM CPT, ATP luminescence, 48 h. AID 686979, 2013; further: potency means the concentration at half of the fitted maximal effect; nearly all actives have a fitted effect of over 55% in size
#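 Cell growth measured by CellTiter-Glo luminescence after a minimum 48 h, 37 C compound exposure with 20 nM CPT in Tdp1-knockout DT40 cells stably expressing hTDP1, seeded 400/well; qHTS titration format.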
# IL-1B inflam inh: qHTS for Inhibitors of Inflammasome Signaling: IL-1-beta AlphaLISA Primary Screen. THP-1 LPS/ATP IL-1B secretion, AlphaLISA, 16 h; active compounds read low. activity change, % at 57.5 µM. hit rate 4.7% among 360,000. AID 743279, 2014; in the data active means activity change below about -50%; inconclusive means mostly about -30% to -49%
#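 THP-1 cells pretreated 1 hr with compounds (up to 57.5 uM final), then stimulated with LPS (250 ng/mL final) plus ATP (1.25 mM final); secreted IL-1B measured by AlphaLISA after 16 hr, decreased signal indicating inhibition.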
# HT1080NT lethal: qHTS for induction of synthetic lethality in tumor cells producing 2HG: qHTS for the HT-1080-NT fibrosarcoma cell line | Potency, µM (titrated, usually from 46.1 µM), without a hit: top-dose activity, negative = less viability, hits mostly cytotoxic | HT-1080-NT fibrosarcoma viability, CellTiter-Glo ATP luminescence, 48 h | hit rate 1.6% among 360,000;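 further: NT is the 2HG producing partner of a matched IDH1 knockdown line; potency means the concentration at half of the fitted maximal effect; 0% = DMSO-treated cells and -100% = media-only wells without cells; nearly all actives have a fitted effect of over 55% in size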
#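 Toxicity toward the 2HG-producing NT line was scored as %Activity, normalised to DMSO and no-cell wells, from CellTiter-Glo luminescence after 48 hours' treatment.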
# HT1080 IDH1KD tx: qHTS for induction of synthetic lethality in tumor cells producing 2HG: qHTS for the HT-1080-IDH1KD cell line; HT-1080 IDH1 knockdown viability, ATP luminescence, 48 h; Potency, µM (series often up to 46.1 µM), inactives show at the highest dose activity, negative = toxicity, usual class: cytotoxic; hit rate 2% among 360,000; AID 686971, 2013;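 further: potency means the concentration at half of the fitted maximal effect; 0% = DMSO wells and -100% = cell-free medium wells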
#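 HT-1080-IDH1KD cells (IDH1 knocked down), 750/well in RPMI with 5% FBS, treated with compound 48 h at 37 degrees C. Viability by CellTiter-Glo luminescence, normalised to DMSO and no-cell wells; concentration-response curves classed.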
# TDP1 cell noCPT: qHTS for Inhibitors of human tyrosyl-DNA phosphodiesterase 1 (TDP1): qHTS in cells in absence of CPT; AID 686978, 2013; hit rate 15% among 420,000; DT40 Tdp1-/- hTDP1 cells, no CPT, ATP luminescence, 48 h; Potency, µM (doses to about 46.2 µM), inactives show top-dose activity change, negative = growth inhibition, hits mostly inhibitors; further: potency means the concentration at half of the fitted maximal effect; nearly all actives have a fitted effect of over 55% in size
#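 Chicken DT40 Tdp1-/- cells complemented with human TDP1, screened without camptothecin (DMSO vehicle only), 400 cells/well. Compounds pin-transferred, cells incubated at 37 °C for at least 48 hr. Growth read as ATP-dependent luminescence (CellTiter-Glo, 30 min at RT).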
# Active calls of the source: *; i = inactive; ? = inconclusive; / = no result shown. Unless noted, the call rests on the fitted dose curve; in most records, active means well fitted curve in the direction sought with a large enough effect; inconclusive means small, poorly fitted or top-dose-only effect, or another doubt; inactive means no such curve, though single readings can be large; an effect the other way counts as inactive or inconclusive. Unless noted, on the % scale 0 is the no-effect control and ±100 the full control effect.
SMILES,TDP1 cell CPT,IL-1B inflam inh,HT1080NT lethal,HT1080 IDH1KD tx,TDP1 cell noCPT
CCC(C)C(=O)Nn1c(C2CC2)nc2cc(OC)c(OC)cc2c1=O (stereo unspecified),-14%,4,?,5%,-3%
COc1ccccc1C(=O)COC(=O)c1ccccc1O,-14%,19,9%,12%,-10%
CCN1CN(Cc2ccco2)CNC1=S,10%,10,27%,12%,-6%
Oc1ccccc1/C=N/NC(=S)NC1CC2CCC1C2 (stereo unspecified),?,-78*,21µM*,?,?
COc1cccc(NC(=S)N(CCCN2CCCC2)Cc2cccn2Cc2ccc(Cl)cc2)c1,?,?,21µM*,18µM*,18µM*
CCCc1cc(C(=O)N2CCCC(C(=O)c3cc(C)c(OC)c(C)c3)C2)n(C)n1 (stereo unspecified),-42%,6,-7%,-9%,?
CCC(C)Nc1ccc(NC(C)CC)cc1 (stereo unspecified),4.1µM*,?,3.7µM*,9.2µM*,-86%
O=C(Nc1ccccc1-c1ccccc1)c1ccc(Cl)c([N+](=O)[O-])c1,-12%,-100*,?,?,?
COc1ccc(C(=O)Oc2cc3c4c(c2)C(C)=CC(C)(C)N4C(=O)C3=O)cc1OC,4.6µM*,10,0%,-4%,3.3µM*
COc1cc2c(cc1N)-c1ccc(N)cc1C2=O,?,-64*,3%,-3%,16µM*
COc1cc2cnc(-c3cccnc3)cc2cc1OC,-28%,?,0%,12%,-26%
COc1ccc(C(=O)OCC(=O)c2ccc(C3CCCCC3)cc2)cc1,?,-23,-6%,-8%,20µM*
CCc1nn(-c2ccccc2)c2nc(-c3ccccc3OC)c3cc(OC)c(OC)cc3c12,18µM*,/,/,/,16µM*
COc1ccc(-c2nc3ccccc3n2Cc2ccccc2)cc1,18µM*,-1,-13%,-24%,8.2µM*
O=C(C1CCCN(Cc2ccccc2F)C1)N1CCc2ccccc2C1 (stereo unspecified),-6%,/,0%,14%,?
O=C(c1ccccc1)c1ccc(C(=O)N2CCN(c3ccc(F)cc3)CC2)o1,?,-23,-21%,-24%,12µM*
COc1ccccc1CC(=N)N1C[C@@H]2C(=O)CCC(c3ccccc3)(c3ccccc3)[C@@H]2C1,12µM*,/,/,/,21µM*
CCc1ccc(NC(=O)C(C)Sc2nnc(CN3CCCC3)o2)cc1 (stereo unspecified),-10%,8,6%,7%,5%
COc1ccccc1Cn1c(=S)[nH]c2ccc(Br)cc2c1=O,3%,40,4%,5%,-8%
Nc1nc2ccccc2n1CCOc1ccc(Cl)cc1,?,-24,?,?,?
CCCc1c(C(=O)N/N=C/c2ccco2)nnn1-c1nonc1N,3%,12,12%,18%,15%
Oc1ccc(/C=N/NC(=S)NCc2ccco2)cc1,-7%,-14,10%,14%,-11%
N#Cc1nc(-c2cccs2)oc1NCc1ccc2c(c1)OCO2,8%,13,-22%,-26%,?
O=C(NCCc1nc2ccccc2[nH]1)/C(=C/c1ccc2c(c1)OCO2)NC(=O)c1ccccc1Cl,?,-84*,1%,6%,?
Nc1nc(Cl)nc2c1ncn2[C@@H]1O[C@H](CO)[C@@H](O)[C@@H]1F,0.0021µM*,/,/,/,0.0021µM*
SMILES,TDP1 cell CPT,IL-1B inflam inh,HT1080NT lethal,HT1080 IDH1KD tx,TDP1 cell noCPT
CCN1CCc2nc3sc(C(=O)Nc4cccnc4Cl)c(N)c3cc2C1,?,?,4%,-2%,?
CCCCn1c(-c2cccc(F)c2)nc2c1c(=O)[nH]c(=O)n2CC(C)C,-28%,22,9%,3%,?
Clc1nc2ccccc2cc1/C=N/Nc1nc2ccccc2[nH]1,?,23,?,-6%,15µM*
Cc1ccc(Nc2c(-c3ccc(N(C)C)cc3)nc3ncccn23)cc1,?,-8,26%,17%,?
COc1ccccc1CNc1nc(Nc2ccc(C)cc2C)c2sccc2n1,15µM*,?,21µM*,23µM*,7.3µM*
OCC1(Cc2ccccc2)CCN(Cc2ccc(C(F)(F)F)cc2)CC1,23µM*,-51*,3%,-12%,18µM*
CCOC(=O)C1CCCN(C(=O)Cn2c(=O)c3cccn3c3cccnc32)C1 (stereo unspecified),3%,17,6%,3%,9%
O=C1CC(c2ccccc2)Oc2cc(O)ccc21 (stereo unspecified),7%,-27,-1%,-22%,4%
Cc1cc2sc(C(=O)O)c(C)c2s1,-10%,0,7%,9%,4%
O=C(c1cccc(NS(=O)(=O)c2ccc(F)c(F)c2)c1)N1CCN(Cc2ccccc2)CC1,?,0,-2%,-7%,?
CC[C@H](CO)Oc1cc(NCc2ccc(Cl)c(Cl)c2)c2ncn(C(C)C)c2c1,16µM*,-20,?,-23%,?
COc1ccccc1CNc1nc(Nc2ccccc2OC)c2sccc2n1,5.8µM*,7,17%,5%,4.6µM*
CCN(CCN(C)C)C(=O)c1ccc2c(c1NCCO)C(=O)c1ccccc1C2=O,?,-30,?,?,23µM*
O=C(Nc1ccc(F)cc1)c1ccc(CN2CCc3ccccc3C2)cc1,-21%,16,0%,-6%,?
O=C(C1CC1)N1CCc2cc(S(=O)(=O)NCCCN3CCCCC3)ccc21,?,-6,-12%,2%,?
O=C(CNc1ccc(C(F)(F)F)cc1)Nc1cccc(S(=O)(=O)N2CCCC2)c1,-25%,26,-10%,-20%,?
O=C(Nc1ccc(Br)cn1)c1ccc(Br)s1,?,17,-15%,?,26µM*
COc1cc(OC)c(OC)cc1/C=C/c1ccc2ccccc2n1,11µM*,/,/,/,14µM*
Cc1cc(C(=O)Cn2cnc3ccc(Cl)cc3c2=O)c(C)n1C1CC1,2%,-10,21%,10%,-7%
